Measurements from PubChem BioAssay (NCI).
“And” between values parts separate entries of the source, which are not always exact repeats. Identical values can stand only once. Compounds without any hit were thinned out: in the full panel of roughly 83,000, 20% have a hit.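 96-well plates, one dose, 48 hours. Percent growth reported; active if below 10.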 The source made the active and inactive calls.

Test system: A498 renal
Test: NCI-60 one-dose screen, 48 h (100 = growth as untreated, 0 = no growth, -100 = all killed)
Details: 10 µM unless noted

SMILES | growth
Cn1c(-c2ccccc2)cc(=O)cc1-c1ccccc1 | 106% (inactive)
O=C1C2=C(Nc3cc(Cl)ccc3N2)OC1c1c[nH]c2ccc(COc3ccccc3)cc12 (stereo not drawn) | 102% (inactive)
COc1ccc(S(=O)(=O)c2ccc(F)cc2)cc1 | 108% (inactive)
CCOP(=O)(OCC)/C(C#N)=C/c1c(C)[nH]c2ccccc12 | 116% (inactive)
COc1ccc(CCNC(=S)NN)cc1OC | 106% (inactive)
CS(=O)(=O)OCC1NC(=O)C(COS(C)(=O)=O)NC1=O (stereo not drawn) | 104% (inactive) and 154% (inactive)
COc1cc(NCCCCCCCNC(C)C)c2nccc(C)c2c1 | 80.5% (inactive) and 49.2% (inactive)
N=c1sc2ccccc2n1CC(=O)O | 102% (inactive)
O=C1C=CC(=O)N1Cc1ccco1 | 110% (inactive)
N=C(N)N1CCc2ccccc2C1 | 58.3% (inactive)
Cc1ccc(C(=O)c2ccc(C)cc2)cc1 | 96.4% (inactive) and 111% (inactive)
COC(=O)c1ccccc1Cl | 88.8% (inactive)
O=C(Nc1ccccc1)OCC(CN1CCCCC1)OC(=O)Nc1ccccc1 (stereo not drawn) | 79.5% (inactive) and 68.7% (inactive)
N=C(N=C(N)N)N1CCOCC1 | 91.7% (inactive) and 102% (inactive)
Cc1cc2nc3ccc(=[N+](C)C)cc-3sc2cc1N | 74.9% (inactive) and 65.4% (inactive)
O=C1C=CC(n2cc(F)c(=O)[nH]c2=O)O1 (stereo not drawn) | 79.5% (inactive)
O=C1CCC(=O)N1CC1CC2CCC1C2 (stereo not drawn) | 119% (inactive) and 103% (inactive)
NCCSSC/C=C\CSSCCN | 88.9% (inactive)
COC(=O)c1nc(N)nc(C(=O)OC)c1C(=O)c1cccc2ccccc12 | 105% (inactive)
COc1ccc(COC=O)cc1 | 105% (inactive)

SMILES | growth
CCCCNC(=O)c1ccccc1C | 126% (inactive)
CC(=O)c1cccc(OC(=O)c2ccccc2)c1 | 107% (inactive)
CCNC1=CC(=O)c2ncccc2C1=O | 80.8% (inactive)
O=C(/C=C/C=C/c1ccc2c(c1)OCO2)N1CCCCC1 | 92.7% (inactive) and 83.6% (inactive)
CCN(CC)Cc1cc2[nH]c3c4ccc(Cl)cc4ncc3c2cc1OC | 146% (inactive) and 106% (inactive)
C/C=C/C(=O)OCCCCCCCCCCCC | 103% (inactive)
COc1ccc(CCn2cnn3c(=O)c4ccccc4nc3c2=O)cc1OC | 90.6% (inactive) and 129% (inactive)
N#Cc1c[nH]n2ccnc12 | 117% (inactive)
NC1=NC(c2ccccc2)N=C(Nc2ccccc2)N1 (stereo not drawn) | 96.3% (inactive) and 110% (inactive)
Cc1nc(Nc2ccc(Cl)cc2)c2cnn(-c3ccccc3)c2n1 | 83.5% (inactive)
CC(C)(C)C1=CC(=O)C(C(C)(C)C)=CC1=O | 122% (inactive)
CC1(C)OC(=O)C(=Cc2ccc(C#N)cc2)C(=O)O1 | 104% (inactive) and 94.8% (inactive)
COC(=O)CCOc1ccccc1 | 83.9% (inactive)
Cc1cc(-c2ccc(N=Nc3c(C)nn(-c4ccc(S(=O)(=O)O)cc4)c3O)c(C)c2)ccc1N=Nc1ccc(O)c(C(=O)O)c1 | 120% (inactive)
OCc1ccccc1F | 98.5% (inactive)
O=C(O)c1cc(=O)[nH]c(=O)[nH]1 | 94.3% (inactive) and 71.1% (inactive)
O=C(O)c1cccc(Br)c1 | 99.8% (inactive) and 83% (inactive)
CCN(CC)C(CC(=O)c1ccccc1)C(=O)c1ccccc1 (stereo not drawn) | 75.1% (inactive)
O=S(=O)(O)c1ccc2cc(O)ccc2c1 | 78.8% (inactive)

Test system: CCRF-CEM leukemia
Test: as above
Details: 10 µM unless noted

SMILES | growth
Cn1c(-c2ccccc2)cc(=O)cc1-c1ccccc1 | 79.8% (inactive)
O=C1C2=C(Nc3cc(Cl)ccc3N2)OC1c1c[nH]c2ccc(COc3ccccc3)cc12 (stereo not drawn) | 64.1% (inactive)
COc1ccc(S(=O)(=O)c2ccc(F)cc2)cc1 | 84.6% (inactive)
CCOP(=O)(OCC)/C(C#N)=C/c1c(C)[nH]c2ccccc12 | 89.6% (inactive)
COc1ccc(CCNC(=S)NN)cc1OC | 92.5% (inactive)
CS(=O)(=O)OCC1NC(=O)C(COS(C)(=O)=O)NC1=O (stereo not drawn) | 82.4% (inactive) and 74.2% (inactive)
COc1cc(NCCCCCCCNC(C)C)c2nccc(C)c2c1 | 92.7% (inactive)
N=c1sc2ccccc2n1CC(=O)O | 85.8% (inactive)
O=C1C=CC(=O)N1Cc1ccco1 | 101% (inactive)
N=C(N)N1CCc2ccccc2C1 | 91.9% (inactive)
Cc1ccc(C(=O)c2ccc(C)cc2)cc1 | 91.6% (inactive) and 93.3% (inactive)
COC(=O)c1ccccc1Cl | 100% (inactive)
O=C(Nc1ccccc1)OCC(CN1CCCCC1)OC(=O)Nc1ccccc1 (stereo not drawn) | 82.3% (inactive)
N=C(N=C(N)N)N1CCOCC1 | 107% (inactive) and 93.8% (inactive)
Cc1cc2nc3ccc(=[N+](C)C)cc-3sc2cc1N | -7.13% (active) and -12.1% (active)
O=C1C=CC(n2cc(F)c(=O)[nH]c2=O)O1 (stereo not drawn) | 50.4% (inactive)
O=C1CCC(=O)N1CC1CC2CCC1C2 (stereo not drawn) | 95.1% (inactive) and 104% (inactive)
NCCSSC/C=C\CSSCCN | 95.8% (inactive)
COC(=O)c1nc(N)nc(C(=O)OC)c1C(=O)c1cccc2ccccc12 | 101% (inactive)
COc1ccc(COC=O)cc1 | 103% (inactive)

SMILES | growth
CCCCNC(=O)c1ccccc1C | 99.7% (inactive)
CC(=O)c1cccc(OC(=O)c2ccccc2)c1 | 97.8% (inactive)
CCNC1=CC(=O)c2ncccc2C1=O | 76.7% (inactive)
O=C(/C=C/C=C/c1ccc2c(c1)OCO2)N1CCCCC1 | 109% (inactive) and 107% (inactive)
CCN(CC)Cc1cc2[nH]c3c4ccc(Cl)cc4ncc3c2cc1OC | -21.5% (active) and 61% (inactive)
C/C=C/C(=O)OCCCCCCCCCCCC | 117% (inactive)
COc1ccc(CCn2cnn3c(=O)c4ccccc4nc3c2=O)cc1OC | 97.6% (inactive)
N#Cc1c[nH]n2ccnc12 | 109% (inactive)
NC1=NC(c2ccccc2)N=C(Nc2ccccc2)N1 (stereo not drawn) | 49.6% (inactive) and 95.1% (inactive)
Cc1nc(Nc2ccc(Cl)cc2)c2cnn(-c3ccccc3)c2n1 | 26.1% (inactive)
CC(C)(C)C1=CC(=O)C(C(C)(C)C)=CC1=O | 96.1% (inactive) and 97.9% (inactive)
CC1(C)OC(=O)C(=Cc2ccc(C#N)cc2)C(=O)O1 | 102% (inactive) and 97.1% (inactive)
COC(=O)CCOc1ccccc1 | 95.2% (inactive)
Cc1cc(-c2ccc(N=Nc3c(C)nn(-c4ccc(S(=O)(=O)O)cc4)c3O)c(C)c2)ccc1N=Nc1ccc(O)c(C(=O)O)c1 | 99.4% (inactive)
OCc1ccccc1F | 83.9% (inactive)
O=C(O)c1cc(=O)[nH]c(=O)[nH]1 | 105% (inactive) and 74.4% (inactive)
O=C(O)c1cccc(Br)c1 | 99.7% (inactive) and 101% (inactive)
CCN(CC)C(CC(=O)c1ccccc1)C(=O)c1ccccc1 (stereo not drawn) | 30.4% (inactive)
O=S(=O)(O)c1ccc2cc(O)ccc2c1 | 109% (inactive)
